Out of some 340,000 compounds screened, about 1,000 (0.29%) were called active. No stated cut-off is given here; in the data, inconclusive means inhibition above about 27% without an active follow-up result; inactive means below that. The list is a sample of the results. Results with a measured potency or affinity are listed apart.
Assay: NS1A inhibition, H1N1 influenza, cell based functional assay (AID 504329)
Settings: percent inhibition, at 12.5 µM, hits give high values

Row | SMILES | inhibition
1 | CC(C)C(NC(=O)C1CC(=O)N(Cc2ccccc2)C1)c1nc2ccccc2[nH]1 (stereo not drawn) | -13.6% (inactive)
2 | O=C(c1cc2ccccc2c(=O)o1)N1CCCCCC1 | -12.3% (inactive)
3 | Cc1cc(N2CCOCC2)ccc1/C=C1\NC(=O)N(Cc2ccccc2F)C1=O | -4.62% (inactive)
4 | CC(=O)Nc1nc(CCl)cs1 | -0.43% (inactive)
5 | O=C(O)c1cc(N=Nc2c(O)ccc3ccccc23)cc(C(=O)O)c1 | 13.6% (inactive)
6 | NS(=O)(=O)c1ccc(N=Nc2c(O)ccc3ccccc23)cc1 | 7.02% (inactive)
7 | Oc1[nH]c2ccccc2c1N=Nc1ccccc1F | -4.52% (inactive)
8 | O=S(=O)(O)c1cccc(N=Nc2c(O)ccc3ccccc23)c1 | 22.8% (inactive)
9 | Cn1c(O)c(N=Nc2ccc(F)cc2)c2ccccc21 | -0.89% (inactive)
10 | O=C(O)c1cc2ccccc2c(N=Nc2cccnc2)c1O | 16.2% (inactive)
11 | NS(=O)(=O)c1ccc(N=Nc2c(O)c(C(=O)O)cc3ccccc23)cc1 | 14% (inactive)
12 | Oc1ccc(N=Nc2ccc3ccccc3c2)cc1 | 3.88% (inactive)
13 | Cc1ccccc1C(=O)N=c1sccn1C | -5.97% (inactive)
14 | O=C(NC1CCCCC1)c1c(O)nc2sccn2c1=O | 0.11% (inactive)
15 | O=C(COc1ccccc1Cl)Nc1ccccc1C(=O)Nc1cccc(C(=O)O)c1 | 1.12% (inactive)
16 | COc1ccc(-c2cc(C(=O)Nc3cccc(S(=O)(=O)NCc4ccco4)c3)c3ccccc3n2)cc1OC | -2.45% (inactive)
17 | COc1ccccc1C(=O)N/C(=C\c1ccc(Br)cc1)C(=O)NCCO | -1.68% (inactive)
18 | COC(=O)N/N=C(\C)c1ccc(C)c([N+](=O)[O-])c1 | 2.68% (inactive)
19 | CCC(CC)C(=O)Nc1nnc(S(=O)(=O)Nc2ccccc2C)s1 | -5.98% (inactive)
20 | O=C(COc1ccccc1)NCC(=O)N/N=C/c1ccco1 | 8.38% (inactive)
21 | O=C(Nc1ccccc1N1CCOCC1)c1cccc(Oc2ccccc2)c1 | 5.8% (inactive)
22 | CCCCn1c(O)c(N=Nc2ccccn2)c2ccccc21 | -1.48% (inactive)
23 | Oc1[nH]c2ccccc2c1N=Nc1ccccn1 | -23.1% (inactive)
24 | CN(C)S(=O)(=O)c1ccc(Cl)c(C(=O)NNC(=O)Cc2nc3ccccc3n2C)c1 | -3.93% (inactive)
25 | CCO/C=C1/C(=O)N(c2ccc(OC)cc2)C(=O)c2ccccc21 | 1.21% (inactive)

Row | SMILES | inhibition
26 | Cc1cc(C)nc(NS(=O)(=O)c2ccc(N3C(=O)c4ccccc4C3=O)cc2)n1 | -5.14% (inactive)
27 | CCOc1ccc(N2C(=O)c3ccccc3C2=O)cc1 | 5.19% (inactive)
28 | CCO/C=C1\C(=O)N(c2ccccc2)C(=O)c2ccccc21 | 4.03% (inactive)
29 | Cc1[nH]c2ccccc2c1C(=O)C(=O)N1CCCc2ccccc21 | -5.75% (inactive)
30 | Cc1cc(N(CCO)CCO)ccc1C(c1ccc(N(CCO)CCO)cc1C)c1ccccc1Cl | 19.6% (inactive)
31 | Nc1ccc(N(CCO)CCO)cc1 | 11.7% (inactive)
32 | O=C1CCC(C(=O)N2CCSCC2)CN1CCc1ccccc1 (stereo not drawn) | 5.31% (inactive)
33 | CCOC(=O)C1=C(Cc2ccc(F)cc2)C(=O)c2ccccc2C1=O | 19.2% (inactive)
34 | CCOC(=O)C1=C(Cc2ccc(Cl)cc2)C(=O)c2ccccc2C1=O | 21.1% (inactive)
35 | N#Cc1c(N)nc2c(c1-c1ccc(F)cc1)CCC2 | 0.84% (inactive)
36 | C[C@H](C(=O)NCc1ccccc1)C(=O)c1ccccc1 | 8.83% (inactive)
37 | COc1ccc(-c2csc(N(CCc3ccc(OC)c(OC)c3)C(=O)COc3ccccc3)n2)cc1 | 1.44% (inactive)
38 | CC(C)CCn1nnnc1C(c1ccc(F)cc1)N1CCC(C(N)=O)CC1 (stereo not drawn) | -2.77% (inactive)
39 | CC(=O)c1ccc(-c2ccccc2)cc1 | 7.71% (inactive)
40 | O=C(NCc1cccs1)C1CCN(c2nccs2)CC1 | 5.59% (inactive)
41 | COc1cc(/C=N/NC(=S)Nc2cccc(C(=O)O)c2)cc(OC)c1OC | -7.56% (inactive)
42 | COc1cc(OC)c([N+](=O)[O-])cc1/C=N/NC(=O)c1ccncc1 | 1.29% (inactive)
43 | COc1ccc(/C=N\NC(=O)C2=NNC(=O)C2C)cc1 (stereo not drawn) | 3.13% (inactive)
44 | O=C(N/N=C/c1ccc(Br)cc1)c1cc[n+]([O-])cc1 | 6.04% (inactive)
45 | COc1cc(/C=N/NC(=O)C2=NNC(=O)C2C)ccc1O (stereo not drawn) | -32.2% (inactive)
46 | O=C(N/N=C/c1ccccc1)c1cc[n+]([O-])cc1 | -4.01% (inactive)
47 | COc1cc(/C=N/NC(=S)Nc2cccc(C(=O)O)c2)ccc1O | -4% (inactive)
48 | COc1cc(/C=N/NC(=O)c2ccncc2)c([N+](=O)[O-])cc1OC | -2.25% (inactive)
49 | CC(NC(=O)c1ccc(NC(=O)CC2SC(N3CCCC3)=NC2=O)cc1)c1ccccc1 (stereo not drawn) | -7.82% (inactive)
50 | O=S(=O)(c1ccc(S(=O)(=O)N2CCOCC2)cc1)N1CCCC1 | 4.18% (inactive)

Row | SMILES | inhibition
51 | CCCCC(=O)N(c1ccc(C(=O)O)cc1)c1nc(-c2ccc(Cl)cc2)c(CC)s1 | -4.2% (inactive)
52 | O=C(NC1CCCCC1)C1CC(=O)N(Cc2ccccc2)C1 (stereo not drawn) | -1.57% (inactive)
53 | C[N+](C)(C)C(Cc1ccccc1)C(=O)[O-] (stereo not drawn) | -4.58% (inactive)
54 | COc1cccc(/C=N/NC(=O)C(=O)NCc2cccnc2)c1OC | -5.14% (inactive)
55 | CCOc1cc(/C=N/NC(=O)c2cccnc2)ccc1O | 11.3% (inactive)
56 | CCOc1cc(Br)cc(/C=N/NC(=O)c2cccnc2)c1O | 15.9% (inactive)
57 | O=C(O)c1cccc(NC(=S)N/N=C/c2cccc(O)c2)c1 | 2.28% (inactive)
58 | O=C(O)c1cccc(NC(=S)N/N=C/c2cccnc2)c1 | 4.47% (inactive)
59 | COc1cc(OC)c(OC)cc1/C=N/NC(=O)C[n+]1ccccc1 | -11.7% (inactive)
60 | COc1ccccc1/C=N/NC(=O)C(=O)NCc1cccnc1 | -1.04% (inactive)
61 | COc1cccc(/C=N/NC(=O)C[n+]2ccccc2)c1OC | 0.86% (inactive)
62 | CCOc1ccc(NS(=O)(=O)c2cccc(C(=O)NCC3(N(C)C)CCCCC3)c2)cc1 | 0.36% (inactive)
63 | Cc1cc2nc(-c3ccc[nH]c3=O)n(Cc3ccc(F)cc3)c2cc1C | 1.86% (inactive)
64 | COc1cccc(CNC(=O)COC(=O)C23CC4CC(CC(Cl)(C4)C2)C3)c1 | -9.8% (inactive)
65 | O=C(CN(Cc1ccccc1Cl)C(=O)c1ccc(CN2CCOCC2)o1)NCc1ccccc1 | 1.95% (inactive)
66 | O=c1c2ccccc2nc(SCCN2CCCCC2)n1CCc1ccccc1 | 6.75% (inactive)
67 | CC/C(C)=N/N1C(=O)c2ccccc2NC1(C)CC (stereo not drawn) | 5.09% (inactive)
68 | O=C(CCc1c[nH]c2ccccc12)NCC1CCCO1 (stereo not drawn) | -2.9% (inactive)
69 | O=C(Cn1c(-c2ccccc2)noc1=O)Nc1ccc(S(=O)(=O)N2CCOCC2)cc1 | 2.21% (inactive)
70 | O=C(N/N=C/c1ccc(O)cc1)c1ccncc1 | -6.99% (inactive)
71 | COc1cccc(/C=N/NC(=O)CNC(=O)c2ccncc2)c1O | 10.4% (inactive)
72 | O=C(CNC(=O)c1ccncc1)N/N=C/c1ccc(O)cc1O | 9.53% (inactive)
73 | Cc1nonc1C(=O)N/N=C/c1cccc(O)c1 | -4.77% (inactive)
74 | COc1ccccc1C=NNC(=O)c1ccncc1 | -14.4% (inactive)
75 | Cc1nonc1C(=O)N/N=C/c1ccc(O)c(O)c1 | -5.97% (inactive)

Row | SMILES | inhibition
76 | O=C(N/N=C/c1ccccc1C(=O)O)c1ccncc1 | -0.84% (inactive)
77 | O=C(N/N=C/c1ccccc1Cl)c1ccncc1 | 2.1% (inactive)
78 | CC(NC(=O)COC(=O)/C=C/c1ccco1)c1ccccc1 (stereo not drawn) | -3.74% (inactive)
79 | CCOC(=O)c1ccccc1NC(=O)CSc1nc(N)cc(=O)[nH]1 | -7.55% (inactive)
80 | CN(C)C(=O)c1ccc(NC(=O)COc2cccc(Oc3ccccc3)c2)cc1 | -4.79% (inactive)
81 | CC(C)CCC(C(=O)O)C(C)CC(=O)NC1CCCCC1 (stereo not drawn) | 4.04% (inactive)
82 | CCC(C)[C@H](NC(=O)N1CC(=O)Nc2ccccc21)C(=O)N1CCC(C(=O)O)CC1 (stereo partly drawn) | 1.95% (inactive)
83 | Cc1cccc(N(C(=O)CNC(=O)c2ccco2)C(C(=O)NC2CCCC2)c2ccncc2)c1C (stereo not drawn) | 6.68% (inactive)
84 | CCCn1cc(CN2CCC(n3nccc3NC(=O)CCOc3ccccc3)CC2)c(C)n1 | 3.28% (inactive)
85 | CN1CCN(c2ccc(S(=O)(=O)N3CCCCC3)cn2)CC1 | -0.41% (inactive)
86 | O=C(COC(=O)c1cc([N+](=O)[O-])ccc1N1CCOCC1)Nc1ccc(Cl)cc1 | -5.7% (inactive)
87 | Cc1cccc(C)c1C(=O)N[C@@H](Cc1ccccc1)C(=O)O | 2.25% (inactive)
88 | O=C(NN=Cc1ccccc1O)C1CC1 | -17.2% (inactive)
89 | O=C(N/N=C/c1ccccc1O)NC12CC3CC(CC(C3)C1)C2 | -3.3% (inactive)
90 | O=c1[nH]c2cc(Cl)c(Cl)cc2o1 | -8.2% (inactive)
91 | O=C(COC(=O)C1(c2ccccc2)CC1)NNC(=O)c1ccccc1F | -15.8% (inactive)
92 | Cc1c(N=Nc2c(O)n(C)c(=O)n(C)c2=O)c(=O)n(-c2ccccc2)n1C | 3.65% (inactive)
93 | CC1(C)CC(=O)C(N=Nc2c(Cl)cc(Cl)cc2Cl)=C(O)C1 | 9.91% (inactive)
94 | Cc1c(N=Nc2ccc(O)cc2)c(=O)n(-c2ccccc2)n1C | -3.89% (inactive)
95 | CC1(C)CC(=O)C(N=Nc2ccc(-c3ccccc3)cc2)=C(O)C1 | 10.2% (inactive)
96 | Cc1cc(NC(=O)CC(C)C)c(=O)n(Cc2c(F)cccc2Cl)c1 | -1.36% (inactive)
97 | Cc1ccc(S(=O)(=O)N2CCN(C(=O)CC3CCCC3)CC2)cc1 | 2.13% (inactive)
98 | Cc1cc(C)c2nc(SCC(=O)NNC(=O)c3ccco3)c(C)cc2c1 | -0.91% (inactive)
